HCMV inh: qHTS Assay for inhibitors of the human cytomegalovirus (HCMV); 410,000 compounds, 4.5% hits; activity change, negative = inhibition, % at 57.5 µM; HFF cells, HCMV-luciferase reporter, 72 h; hits give low values; in the data active means activity change below about -60%; inconclusive means no clear call, values can overlap the other calls; inactive means above about -39%
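Human foreskin fibroblasts infected with luciferase-reporter HCMV at MOI 1 PFU/cell, compounds at two doses. Luciferase measured 72 h post infection; normalized to buffer-only basal and Salinomycin (10uM) controls.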
FMDV antiviral: High Throughput Screening for Foot and Mouth Disease Virus Antivirals; 410,000 compounds, 1.2% hits; AID 1159524, 2015; FMDV antiviral cell-based qHTS; Potency, µM (highest dose often 57.9 µM), inactives show at the highest dose activity change, negative = inhibition, most hits filed as inhibitors; calls by dose curve; tested in HEK293T cells; further: read-out not given here; potency means the concentration at half of the fitted maximal effect; nearly all actives have a fitted effect of over 45% in size
HCV inhibitor: qHTS Assay for Inhibitors of Hepatitis C Virus (HCV); 340,000 compounds, 3.4% hits; Potency, µM (top dose mostly 41.8 µM), for inactives: at the top dose activity change, negative = inhibition, actives largely listed as inhibitors; Huh7.5.1 HCVcc-Cre infection, luciferase reporter, 44 h; AID 651820, 2012; active means well fitted inhibition curve with a large enough effect; inconclusive means small, poorly fitted or top-dose-only effect, or another doubt; inactive means no such curve, though single readings can be large or run the other way; further: potency means the concentration at half of the fitted maximal effect
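After 44 h co-culture of compound, cells and HCVcc-Cre (~0.5 moi), substrate is added for 15 min at room temperature and luciferase measured over 15 sec. Cells were seeded at 1,000/well and pre-cultured 4 h.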
Vaccinia mCherry: qHTS for Stage-Specific Inhibitors of Vaccinia Orthopoxvirus: mCherry Reporter Primary qHTS; Potency, µM (doses to about 36.5 µM), for inactives: at the highest dose activity change, negative = inhibition, actives largely listed as inhibitors; Vaccinia virus mCherry reporter infection, fluorescence; 310,000 compounds, 0.63% hits; AID 720579, 2013; calls by dose curve; tested in A549 cells; further: potency means the concentration at half of the fitted maximal effect; nearly all actives have a fitted effect of over 35% in size
Vaccinia Venus: qHTS for Stage-Specific Inhibitors of Vaccinia Orthopoxvirus: Venus Reporter Primary qHTS; Vaccinia virus Venus reporter expression, fluorescence; Potency, µM (series often up to 36.5 µM), for the others: at the highest dose activity change, negative = inhibition, usual class: inhibitors; 330,000 compounds, 0.46% hits; AID 720580, 2013; calls by dose curve; tested in A549 cells; further: potency means the concentration at half of the fitted maximal effect; nearly all actives have a fitted effect of over 30% in size
* hit, by the source's call; i = inactive; u = inconclusive; x = not tested or not shown; [ ] = another dose, or the depositor's remark. Shown are actives, neighbours in structure and some others; about 7.3% of the full set was active somewhere. On the % scale 0 is the no-effect control and ±100 the full control effect.

SMILES | HCMV inh | FMDV antiviral | HCV inhibitor | Vaccinia mCherry | Vaccinia Venus
CCc1ccc(CN(Cc2ccco2)C(=O)COc2ccccc2Cl)cc1 | -5.8 | -19.0% | x | -6.3% | -2.2%
O=C(Nc1ccccc1C(=O)NCC1CC1)c1cccs1 | 0.8 | x | x | x | x
Cc1ccc(NCC(=O)Nc2cccc(F)c2)cc1S(=O)(=O)N1CCCCCC1 | -97.7* | u | u | -18.4% | -13.5%
COc1ccc2nc(Cl)c(C#N)cc2c1 | -36.0 | -1.8% | 5.2% | -0.8% | -20.2%
Cc1ccc(C(=O)Nc2ccc(C(F)(F)F)n(C)c2=O)cc1 | 78.4 | 30.2% | 6.5% | -15.7% | -3.8%
Cc1cccc(C(=O)Nc2c(C(=O)NCc3ccc(Cl)cc3)sc3nc(C)cc(C)c23)c1 | -75.4* | 3.6% | x | -14.8%[7.34 µM] | -5.1%[7.34 µM]
CC(=O)Oc1ccc(N(C(C)=O)S(=O)(=O)c2ccc3ccccc3c2)cc1 | -70.9* | 9.7% | u | x | x
O=[N+]([O-])c1ccc(N/N=C/c2cccc(O)c2)cc1 | 122.1 | 9.6% | u | -12.0% | -13.3%
CCCn1c(=S)[nH]c2cc(C(=O)N3CCCC(C(=O)OCC)C3)ccc2c1=O (centres undefined) | 28.7 | 17.8µM* | u | x | x
CN(C(=O)CSc1nc2ncccc2o1)c1ccc(F)cc1 | -33.1 | -14.7% | x | -13.3% | -7.7%
Cc1c(NC(C)C)c(=O)n(-c2ccccc2)n1C | -16.1 | -15.3% | 0.562µM* | -2.9% | -16.0%
CN(C)CC1C2CCC(C2)C1O (centres undefined) | -28.4 | -6.3% | 15.5% | -8.3% | 12.2%
COc1ccc(NC(=O)CN(C)C(=O)CNC(=O)c2ccc(C)s2)cc1 | 17.7 | 21.3% | -6.1% | -22.0% | -18.6%
CC(=O)N1CCC2(CCCN(C(=O)Nc3cccc(C#N)c3)C2)CC1 | x | -6.3% | x | x | x
N#CC(C#N)=C1C=CC=CN1/C(=C\c1ccco1)C(=O)c1ccc(-c2ccccc2)cc1 | -101.4* | 14.1µM* | u | u | -15.4%
Cc1ccc(CN2[C@@H](CC3CCCCC3)COCCS2(=O)=O)cc1 | -70.3* | -23.0% | -3.7% | -3.8% | -19.5%
CCOc1ccc(C(=O)Nc2ccc3nc(SCC(=O)N(C)c4ccccc4)sc3c2)cc1 | u | u | x | -16.9%[7.34 µM] | -18.5%[7.34 µM]
CCc1ccc(-c2cc(C)no2)cc1S(=O)(=O)NCc1ccc(OC)cc1 | 0.0 | 22.0% | x | -25.7% | -24.0%
COc1ccccc1CN1C(=O)[C@@H]2Cc3c([nH]c4ccccc34)C(C)(C)N2C1=O | -17.0 | 28.2µM* | x | x | x
COc1cc(OC)c(Nc2c3c(nc4nc(-c5cccs5)nn24)CCCC3)cc1Cl | 11.4 | u | x | -20.3% | -16.1%
Cc1cccc(N2CCN(C(=S)c3ccc([N+](=O)[O-])cc3)CC2)c1 | -62.7* | -11.3% | 10.0% | i | -5.6%
COc1cc(N)c(Cl)cc1C(=O)OCCCN1CCCCC1 | x | -16.2% | x | x | x
Cc1cc(O)c(C(c2ccccc2)N2CCN(c3ccccc3)CC2)c(=O)n1Cc1ccco1 (centres undefined) | -4.7 | -25.4% | x | -14.3% | -10.5%
N#C/C(=C(/O)COC(=O)CCCNC(=O)c1ccc(Cl)cc1)c1nc2ccccc2[nH]1 | -93.4* | u | -4.9% | 5.7% | 10.2%
COc1cc(/C=C2\C(=O)NC(=O)N(c3ccccc3)C2=O)cc(OC)c1OC | 12.6 | u | 12.2% | x | -6.4%
Cc1cc(-c2ccccc2)n2ncc(-c3ccccc3)c2n1 | -60.5* | -16.3% | u | i | -25.7%
Cc1ccc(-c2cc(C(F)F)nc(N3CCOCC3)n2)cc1 | -39.1 | -29.2% | 5.62µM* | -5.2% | u
CCc1nnc(NC(=O)c2nc(S(=O)(=O)Cc3ccc(C)cc3)ncc2Cl)s1 | -100.7* | 28.2µM* | u | -8.0% | -12.9%
COc1ccc(CCN2C(=O)CN(C3CCCCCC3)C(=O)C2c2ccc(C)cc2)cc1OC (centres undefined) | 42.9 | 3.1% | x | -12.0% | -14.8%
O=C(CCl)NCc1c(Cl)cccc1-n1cccc1 | -98.4* | 0.0% | u | x | x
